High-throughput results (PubChem)
Apoferritin bind – binds horse apoferritin like a general anesthetic; actives 0.074% (n = 350,000); apoferritin/1-aminoanthracene competitive binding, fluorescence; P02791; Potency, µM (doses to about 77.5 µM), for inactives: at the highest dose activity change, negative = displacement, actives largely listed as inhibitors; active means well fitted inhibition curve with a large enough effect; inconclusive means small, poorly fitted or top-dose-only effect; inactive means no such curve, though single readings can be large or run the other way; further: potency means the concentration at half of the fitted maximal effect; on the % scale 0 is the no-effect control and ±100 the full control effect; nearly all actives have a fitted effect of over 20% in size
Target sequence (P02791 2-175 limits assumed): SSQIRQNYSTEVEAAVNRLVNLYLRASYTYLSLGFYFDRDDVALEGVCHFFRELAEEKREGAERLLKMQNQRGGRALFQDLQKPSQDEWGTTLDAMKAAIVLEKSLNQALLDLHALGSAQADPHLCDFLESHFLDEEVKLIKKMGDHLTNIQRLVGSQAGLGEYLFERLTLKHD
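Apoferritin-based anesthetic binding model; compound displacement of fluorescent 1-AMA measured as endpoint fluorescence after 10 minutes at room temperature, scaled to free-ligand and complex controls.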
D2 ag-1 – activates the human D2 dopamine receptor; actives 0.53% (n = 340,000); activation, % at 2 µM; AID 485358; HEK293 T-REx D2 cells, calcium flux agonist mode;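 active means activation over 3 SD above normal in the single-dose calcium agonist read, cut at about 30% in these data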; further: 0% is about no effect
Target sequence (P14416 whole entry, looked up): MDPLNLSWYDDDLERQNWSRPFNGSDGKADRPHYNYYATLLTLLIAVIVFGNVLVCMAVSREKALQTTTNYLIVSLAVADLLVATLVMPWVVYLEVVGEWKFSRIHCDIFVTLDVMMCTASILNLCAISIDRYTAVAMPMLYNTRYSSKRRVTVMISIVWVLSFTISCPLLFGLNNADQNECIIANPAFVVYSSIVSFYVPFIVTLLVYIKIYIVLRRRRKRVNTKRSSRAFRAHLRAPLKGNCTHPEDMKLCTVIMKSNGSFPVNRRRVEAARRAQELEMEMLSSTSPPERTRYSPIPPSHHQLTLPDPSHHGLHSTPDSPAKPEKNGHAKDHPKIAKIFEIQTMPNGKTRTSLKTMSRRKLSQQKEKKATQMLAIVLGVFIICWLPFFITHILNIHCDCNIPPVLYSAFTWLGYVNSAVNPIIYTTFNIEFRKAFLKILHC
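Tetracycline-induced HEK293 T-REx cells with force-coupled D2 receptor, plated overnight at 30 C, loaded with no-wash calcium dye. After a 10 s baseline, compound was pin-added and calcium flux read kinetically for 180 s; calcium rises flagged agonists.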
D2 PAM-1 – positive allosteric modulators of human D2 dopamine receptor. P14416. DiscoveRx D2 beta-arrestin cells, luminescence, 90 min; 100% = 57 uM dopamine signal. potentiation, % (no concentration beside the values). actives 0.23% (n = 360,000). AID 624464; in the data active means potentiation above about 50%; inconclusive means mostly about 30% to 49%
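PathHunter beta-arrestin assay in DiscoveRx D2 cells. Compounds were added with an EC20 of dopamine (50 nM final) for 90 min at 37 deg C. Luminescence was read 1 h after detection reagent, with 57 uM dopamine as the EC100 control.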
D2 ag-2 – activates the human D2 dopamine receptor; actives 0.084% (n = 360,000); DiscoveRx PathHunter D2 beta-arrestin, luminescence, 90 min; 100% = 57 uM dopamine signal; activation, % (test concentration not listed); in the data active means activation above about 40%; inconclusive means between about 15% and that limit
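DiscoveRx PathHunter D2 beta-arrestin cells (2,100/well) attached overnight, then compound-stimulated 90 min at 37 C in HBSS/10 mM HEPES/0.1% Tween-20 buffer; beta-galactosidase complementation read by luminescence after 1 h at ambient temperature. Dopamine 57 uM final (EC100) as control.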
D2 PAM-2 – positively modulates the human D2 dopamine receptor allosterically; P14416; HEK293 T-REx D2, calcium flux, EC20 dopamine potentiation; potentiation, % at 10 µM; actives 0.34% (n = 340,000); AID 485347;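 active means potentiation over 3 SD above the plate norm, cut at about 30% in these data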; further: 0% is about no effect
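Cells plated with tetracycline inducer and held overnight at 30 C; calcium dye loaded 30–90 min at room temperature; baseline taken, compound added and read 180 s; EC20 dopamine then added and read 180 s.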
D2 antag – D2 dopamine receptor (human) antagonism. P14416. actives 2% (n = 340,000). AID 485344. inhibition, % at 10 µM. HEK293 TREx D2 cells, calcium flux, dopamine EC80; in the data active means inhibition above about 30%; inactive means below that, where a call was filed; further: 0% is about no effect
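Read-out: kinetic calcium fluorescence (1 cycle/s) in inducible HEK293 T-REx D2 cells after an EC80 dopamine addition that followed 180 s compound preincubation. Loss of the dopamine response indicates antagonism.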
The depositor's hits bear a star; i = inactive; ? = inconclusive; nt = no result shown; ! = repeats disagree. The list is not random: actives were taken first. Their share in the collection is about 2.5%.

SMILES	Apoferritin bind	D2 ag-1	D2 PAM-1	D2 ag-2	D2 PAM-2	D2 antag
CCOC(=O)C1CCN(C(=O)CCc2ccccc2)CC1	-2%	0	-5	-4	-4	-4
Cc1cc(C)n(-c2ccc(C(=O)N3CC(C)OC(C)C3)cc2)n1 (configuration not stated)	-5%	0	-4	-4	9	34*
CC1(C(=O)NC2CCN(Cc3ccccc3)CC2)CCN1Cc1ccc(OC(F)(F)F)cc1 (configuration not stated)	nt	nt	-23	-4	nt	nt
O=C(CCNC(=O)C1CCN(S(=O)(=O)c2ccc(F)cc2)CC1)NCc1ccc(F)cc1	-1%	1	3	4	4	33*
COc1ccc2occ(C(=O)c3ccc(N)cc3)c2c1	-19%	0	0	6	-7	2
O=C(CCN1C(=O)c2ccc([N+](=O)[O-])cc2C1=O)Nc1cccc(O)c1	5%	-1	63*	?	5	-13
O=C1CCC(=O)N1c1ccc(NCc2ccccc2Cl)c([N+](=O)[O-])c1	?	-1	-17	-1	3	9
CCn1c(SCC(=O)NC2CCCCC2)nnc1-c1ccccn1	-14%	1	-2	-3	3	8
O=c1cc(-c2c(F)c(F)c(F)c(F)c2F)oc2c(F)c(F)c(F)c(F)c12	?	18	nt	nt	-12	56*
Cc1ccccc1C(=O)NC(=S)Nc1ncccn1	0%	0	-5	-1	16	-3
Cc1ccc(OCC(O)CN2CCN(CCO)CC2)c(C)c1 (configuration not stated)	-6%	2	-3	-1	-1	-8
O=C(NC1CCc2ccccc21)c1cc(COc2cncc(Cl)c2)on1 (configuration not stated)	45µM*	0	-8	-2	1	-8
COc1cccc(/C=C/c2nc(C#N)c(N(C)Cc3ccccc3)o2)c1	i	0	nt	nt	11	nt
O=c1[nH]c2ccccc2n1CCC1CCCCC1	28µM*	2	7	3	3	9
Cc1ccc(-c2nnc(N(C)C(=O)c3cccnc3)s2)cc1	-12%	0	12	3	38*	4
CCOC(=O)C(NC(=O)c1ccccc1Cl)(Nc1ccc(C)c(C)c1)C(F)(F)F (configuration not stated)	-12%	-1	-9	2	13	-1
COCCCNC(=O)C1C2C=CC3(CN(Cc4ccc(C)cc4)C(=O)C13)O2 (configuration not stated)	-4%	0	-12	-1	15	39*
O=C(NC1CCCCC1)c1ccc(CS(=O)(=O)Cc2ccccc2F)o1	-5%	1	-4	-1	-1	44*
CC(C)NC(=O)/C(=N\O)c1ccccc1	-10%	0	-6	0	-1	32*
COc1cc(OC)cc(C(=O)N[C@H](C(=O)OCn2nnc3ccccc3c2=O)C(C)C)c1	?	-1	-7	-4	31*	-12
O=C(CN1CCN(C2CCCCC2)CC1)c1c[nH]c2ccccc12	-11%	1	-31	-2	-24	42*
CC(C)(C)NC(=O)C1c2ccccc2Oc2ccccc21	0%	0	7	-4	12	47*
CCOC(=O)N1CCN(S(=O)(=O)CCNC(=O)c2ccc(OC)cc2)CC1	nt	0	2	-5	-8	34*
Cc1ccc(OCCNC(=O)CCNS(=O)(=O)c2ccc(C)cc2)cc1	nt	0	-19	-6	6	30*
Cc1ccc(CN2CCN(C(=O)C3CCC3)CC2)cc1	-8%	0	-10	2	-1	-14
SMILES	Apoferritin bind	D2 ag-1	D2 PAM-1	D2 ag-2	D2 PAM-2	D2 antag
COc1ccc(C(=O)NC2CCC(O)CC2)cc1S(=O)(=O)NCc1ccc(Cl)cc1 (configuration not stated)	nt	0	-4	-2	0	-27
Cc1c(C(=O)O)sc2ncnc(N3CCCCC3C)c12 (configuration not stated)	7%	0	-14	0	33*	-1
CCOC(=O)C1=NN(c2ccccc2)C(=O)/C1=C\c1ccc(N(C)C)cc1	-11%	0	-11	-3	-8	32*
COc1ccc(C)cc1NC(=O)CCCN1C(=O)C(c2ccccc2)Oc2cccnc21 (configuration not stated)	5%	-1	-36	-2	5	38*
O=C(COC(=O)C12CC3CC(CC(C3)C1)C2)Nc1ncc(Cl)cc1Cl	?	0	-5	3	-5	0
CCOC(=O)C1CCCN(C(=O)CNC(=O)c2nn(-c3ccc(OC)c(Cl)c3)c(=O)c3ccccc23)C1 (configuration not stated)	-18%	0	11	-1	3	-15
COc1ccc(/C(N)=N/OC(=O)c2ccc3c(c2)OCO3)cc1	-7%	1	103*	?	4	-30
CCOC(=O)C1(N(CC)CC)Sc2cc(C)ccc2NC1=O (configuration not stated)	-15%	1	-4	-3	5	-16
C=CCOc1ccccc1CNCCCN1CCOCC1	-18%	0	-12	-1	37*	-5
CCc1nnc2n1N=C(c1ccc(OC)cc1)CS2	-9%	0	-7	-3	4	34*
CCOc1ccc(NC(=O)c2sccc2-n2cccc2)cc1	?	-1	-9	-5	65*	5
CCOC(=O)c1sc(NC(=O)CSc2nc(C)cc(-c3ccccc3)n2)c(C#N)c1C	-6%	-1	0	3	-1	2
COc1ccc(NC(=O)CCn2c(=O)c3cccn3c3ccccc32)cc1	8%	-1	-32	-3	-16	10
CC1(c2ccccc2)NC(=O)N(CC(=O)N2CCOCC2)C1=O (configuration not stated)	-11%	0	-16	-3	-3	0
O=C(CSc1n[nH]c(-c2cccnc2)n1)Nc1ccccc1[N+](=O)[O-]	-1%	-1	2	0	10	7
CCOC(=O)c1cc2c(C)[nH]c(C)c2cc(C(=O)OCC)c1=O	-11%	0	-1	5	10	1
COC(=O)[C@H]1C[C@@H](c2ccccc2)[C@H](C)C1(C)C	nt	0	-15	-2	6	-1
CCCn1nnnc1NCc1ccc(SC)cc1	2%	-1	-1	-1	6	37*
Nc1[nH]nc2ncc3cc4ccccc4nc3c12	-8%	0	15	-3	0	59*
